Screening results deposited in PubChem by several laboratories.
D1 allo mod: D1 CRE-luciferase signal change, two-sided – cell-based, HEK293 D1, dopamine EC30, D1 allosteric modulator project, primary screen; dopamine EC30 potentiation; actives deviate in either direction; D(1A) dopamine receptor (Homo sapiens), P21728; B-score at 10 µM; 58,000 tested, 5.9% active;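 active = luminescence count or its row- and column-corrected plate score outside the 99.7% band of the plate's sample wells, on either side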
DAT uptake mod: changed hDAT dopamine uptake under cocaine IC80, either direction, primary screen, cocaine antagonist project, cell-based, LLC-PK1 hDAT, [14C]-dopamine uptake, MLSMR. LLC-PK1 hDAT cells, [14C]-dopamine uptake with cocaine IC80; actives deviate in either direction. AID 449768, 2010. Sodium-dependent dopamine transporter (Homo sapiens), Q01959. B-score at 10 µM. 110,000 tested, 1.3% active;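 active = Z score or B-score, a plate-position-corrected score, falls beyond the plate's 99.7% confidence bounds, in either direction; inactive = both scores lie inside the 99.7% bounds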;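 also: scored against the spread of the other compound wells on the same plate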
Target sequence (Q01959 whole entry, looked up): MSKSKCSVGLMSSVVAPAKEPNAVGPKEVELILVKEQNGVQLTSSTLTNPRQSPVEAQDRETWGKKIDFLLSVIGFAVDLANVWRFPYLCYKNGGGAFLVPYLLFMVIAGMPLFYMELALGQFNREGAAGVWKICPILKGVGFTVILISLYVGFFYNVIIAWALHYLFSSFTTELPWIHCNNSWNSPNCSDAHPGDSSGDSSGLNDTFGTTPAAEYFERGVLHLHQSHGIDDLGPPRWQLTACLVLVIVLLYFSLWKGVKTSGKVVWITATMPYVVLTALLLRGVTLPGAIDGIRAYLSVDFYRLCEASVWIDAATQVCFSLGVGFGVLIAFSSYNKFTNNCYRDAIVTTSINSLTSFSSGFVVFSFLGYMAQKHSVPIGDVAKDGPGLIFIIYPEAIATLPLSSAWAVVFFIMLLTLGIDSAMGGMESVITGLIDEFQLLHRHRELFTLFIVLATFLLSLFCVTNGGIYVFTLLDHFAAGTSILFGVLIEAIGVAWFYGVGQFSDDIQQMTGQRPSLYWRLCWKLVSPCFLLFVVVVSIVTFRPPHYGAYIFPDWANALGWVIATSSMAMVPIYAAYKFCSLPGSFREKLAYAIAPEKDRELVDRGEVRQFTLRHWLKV
EphB4 antag: EphB4-ephrin-B2 interaction antagonists, primary screen, biochemical, TNYL-RAW peptide probe, fluorescence polarization; Ephrin type-B receptor 4 (Homo sapiens), P54760; EphB4 LBD / TNYL-RAW-Alexa532 peptide; inhibition, % at 7 µM; 97,000 tested, 0.15% active; AID 720, 2007;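 active = inhibition above the screen-wide mean inhibition plus 3 SD, cut at about 15% in these data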;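 also: 0% = DMSO wells and 100% = excess unlabeled TNYL-RAW peptide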
Active calls of the source: *; nt = no result given. Only a selection was taken, and hits are over-represented in it overall.

SMILES	D1 allo mod	DAT uptake mod	EphB4 antag
CN1CCN(C(=O)c2ccc(-n3cccc3)cc2)CC1	nt	0.84	-13
O=C(O)C[C@@H](O)C(=O)O	nt	0.42	nt
CC(C)CCn1c(N2CCN(Cc3ccccc3)CC2)nc2c1c(=O)[nH]c(=O)n2C	3.5	nt	3
COc1ccc(-c2nc(CN3CCC(C(=O)NC(C)C)CC3)c(C)o2)cc1OC	0.0015	nt	nt
CCOc1ccc(CCNC(=O)c2ccc(N3CCCC3=O)cc2)cc1OCC	nt	-7.7*	9
CC(=O)c1ccc(Nc2nc(NCCO)nc(OC(C(F)(F)F)C(F)(F)F)n2)cc1	nt	-6.3*	-3
CCOC(=O)CN1C(=O)N[C@@H](CCc2ccccc2)[C@H](C(=O)OC)[C@H]1C	nt	0.32	nt
C=C1CCN([C@@H](CC(C)C)C(=O)Nc2nc3ccc(Cl)cc3s2)S(=O)(=O)c2ccccc21	nt	0.31	nt
CC(=O)c1ccc(-c2ccccc2[C@H]2[C@H]3C=CC[C@@H](C)[C@@H]3C(=O)N2Cc2ccccc2)cc1	nt	0.29	nt
Cn1c(NCc2ccco2)nc2c1c(=O)n(Cc1ccc(Cl)cc1Cl)c(=O)n2C	0.34	-0.0031	10
CC1CCN(C(=O)COC(=O)[C@H](C)NS(=O)(=O)/C=C/c2ccccc2)CC1	nt	-0.39	0
O=C1C(Nc2ccccc2)=C(N2CCCCC2)C(=O)c2ccccc21	nt	-5*	5
CCOC(=O)c1ccc(NS(=O)(=O)c2c(N)n(C)c(=O)n(C)c2=O)cc1	nt	-0.77	nt
N#Cc1ncc(C(F)(F)F)cc1Sc1ccc(N)cc1	nt	0.45	16*
NC(=O)/C(=N\OC(=O)c1ccco1)c1nc(-c2ccc(Br)cc2)cs1	nt	-0.2	0
CCOC(=O)C(=O)/C(=C\N(C)C)c1onc(-c2c(F)cccc2Cl)c1C(=O)OC	nt	-0.18	2
CC(C)Oc1cccc(-c2nnc(SCC(=O)Nc3ccc4c(c3)OCCO4)n2N)c1	nt	0.0025	-8
CCCc1[nH]n(-c2nc3ccccc3s2)c(=O)c1C=NCC(C)C	nt	4.4*	2
O=C(Nc1nc2ccccc2n1Cc1ccc(Cl)cc1)c1ccco1	-0.76	-0.5	nt
CC(=O)c1ccc(Oc2ncnc3sccc23)c(CN2CCOCC2)c1	-1.2	-7.9*	nt
CCN(CC)c1ccc(CN2CCCCCC2)cc1	nt	0.0079	-2
CC1CCc2nc(NC(=O)c3ccco3)sc2C1 (stereo unspecified)	-7.5*	0.64	nt
CCOC(=O)CSc1nc2cc(OC)ccc2cc1C#N	-0.25	-9.8*	5
CC(C)(C)C1CCc2onc(C(=O)NC3CCCC3)c2C1 (stereo unspecified)	1.4	-0.48	4
CN(C)c1ccc(-c2nc3ccccc3n2C)cc1	-5.1*	2	-4
SMILES	D1 allo mod	DAT uptake mod	EphB4 antag
COCCNC(=O)C(OC(=O)c1cc2oc(C)cc2n1C)C(C)C (stereo unspecified)	nt	0.54	-1
CC1=C(C(=O)Nc2ccccc2)C(c2sccc2C)n2nnnc2N1 (stereo unspecified)	nt	-0.47	1
CC(=O)N1CCN(c2ccc(OC[C@H]3CO[C@](Cn4ccnc4)(c4ccc(Cl)cc4Cl)O3)cc2)CC1	nt	3.8*	nt
CCCN1CCC(=O)N([C@H](CSc2ccc(OC)cc2)CC(C)C)CC1	nt	-0.11	nt
COc1nc(OC)nc(N2CCCCCC2)n1	nt	0.3	-4
CN1C[C@H](C(=O)NC2(C)OC3(O)[C@@H]4CCCN4C(=O)[C@H](Cc4ccccc4)N3C2=O)CC2c3cccc4[nH]cc(c34)C[C@H]21 (stereo partly specified)	nt	4*	nt
COc1ccc(Cc2nnc3n2N=C(c2cc4ccccc4o2)CS3)cc1OC	3*	1.1	1
CCOC(=O)N1CCC(NC(=O)c2cn(-c3ccc(OC)cc3)c(=O)c3ccccc23)CC1	-0.058	2.2*	8
Cc1ccccc1NC(=O)CSc1nc(Nc2ccccc2)nc(N2CCOCC2)n1	2.2	0.63	-3
CCO[C@@H]1OC(C(=O)NC2CC2)=C[C@H](c2ccc(C(F)(F)F)cc2)[C@H]1CCCO	nt	-1.1	nt
CCOC(=O)c1sc(NC(=O)CSc2nnc(-c3ccco3)n2CC)c(C(=O)OCC)c1C	0.016	0.76	-1
CC(C)=C1C2CCC1C1C(=O)N(NC(=O)COc3ccc(C(C)(C)C)cc3)C(=O)C21 (stereo unspecified)	nt	0.85	0
NC1=NC[C@H](Cc2ccc(O)cc2)N1CCc1cc(C(F)(F)F)cc(C(F)(F)F)c1	nt	-0.047	nt
CNNCc1ccc(C(=O)NC(C)C)cc1	nt	0.11	nt
O=C(c1ccco1)N1CCN(c2nc3ccccc3n3nnnc23)CC1	1.1	-0.29	nt
COC(=O)c1cccc(NC(=O)CCCOc2cccc(C)c2)c1	nt	1.3	-4
N#Cc1c(NC(=O)CSc2ncccn2)oc(-c2ccccc2)c1-c1ccccc1	nt	-0.084	9
CC(=O)C1=NN(c2ccccc2)C2(S1)S/C(=C\c1ccccc1)C(=O)N2c1ccccc1 (stereo unspecified)	nt	0.76	5
CC(C)CCn1c(N2CCc3ccccc3C2)nc2c1c(=O)[nH]c(=O)n2C	nt	-1.2	nt
Cc1ccc2nsnc2c1S(=O)(=O)N(Cc1cc2cccc(C)c2[nH]c1=O)CC1CCCO1 (stereo unspecified)	-5.1*	-0.57	6
CNc1oc(-c2ccco2)nc1C#N	-0.056	-0.88	-4
C=CCn1c(CCNC(=O)c2cccs2)nnc1SCC(=O)Nc1cccc(F)c1	nt	0.47	8
Cn1c(=O)c(C(=O)Nc2ncccc2O)c(O)c2ccccc21	-0.016	2.2*	nt
COc1cccc(C2CC(c3cccs3)=NN2C(=O)CSc2nc3c(cnn3-c3ccc(F)cc3)c(=O)[nH]2)c1OC (stereo unspecified)	nt	3*	nt
Cc1nn(C)c(C)c1S(=O)(=O)N(CC(=O)N1CCc2ccccc2C1)c1ccc(C(C)C)cc1	nt	1.9	-3
SMILES	D1 allo mod	DAT uptake mod	EphB4 antag
CC(C)CC(CO)N1CCN(C(=O)c2ccc(Cl)cc2)CCC1=O (stereo unspecified)	nt	0.012	nt
Cc1ccc(-c2[nH]nc3c2C(c2cccnc2)C(C#N)=C(N)O3)cc1 (stereo unspecified)	14*	0.0096	0
Cc1ccc(Cl)cc1NC(=O)c1cccc(OC(F)F)c1	nt	-0.032	7
Nc1ncnc2c1ncn2CCN1CCOCC1	-0.32	-0.54	8
O=C1NC(=S)N/C1=C/c1cc([N+](=O)[O-])ccc1O	nt	-2.1*	-1
O=C(NCc1nc2ccccc2[nH]1)C1=C[C@@H](c2ccc3c(c2)OCO3)C[C@@H](OCc2ccc(CO)cc2)O1	nt	0.79	nt
CCn1c2ccccc2c2cc(NC(=O)CSc3nnc(-c4ccccc4OC)n3N)ccc21	0.2	2.8*	7
CCOC(=O)c1ccc(NC(=O)CCC(=O)OC)cc1	0.33	-1.5	-5
CCN(C(=O)Cc1ccc(Br)cc1)C1CCCCC1	nt	0.43	3
CC1(C)Cc2nc3sc4c(=O)n(CC(N)=O)cnc4c3cc2CO1	nt	nt	5
O=C(NCc1cccnc1)C(=O)NCC1OCCN1S(=O)(=O)c1ccc(Cl)cc1 (stereo unspecified)	nt	0.79	nt
CC1(C)c2[nH]c3ccccc3c2C[C@H]2C(=O)N(Cc3ccccc3)C(=O)N21	nt	2.8*	nt
COc1ccc(CN2C(=O)c3cccnc3C2O)cc1 (stereo unspecified)	nt	-1.7	-4
